Assay outcomes (PubChem)
Akt phos inh: HTS Assay for Inhibitors of Akt Phophorylation: Primary Screen. Neuro2A IGF-stimulated pAkt S473 HTRF, 20 min; stronger effect = lower value. activity change, % for hits at 50 µM. 0.32% of 360,000 active. AID 651550, 2012; in the data active = activity change below about -80%; inconclusive = mostly about -51% to -80%; note: % is set by controls: 0 for no effect and ±100 for the full control effect
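Single-point screen (50 µM final compound) in Neuro2A cells stimulated 20 min with 6 nM IGF at 37 deg C. After lysis, Ser473-phosphorylated Akt read by HTRF (ex 330 nm, em 615/665 nm) as the 665/615 ratio.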
RXFP1 antagonist: qHTS Assay for Antagonists of the Relaxin Receptor RXFP1; activity change, negative = inhibition, % at 57.5 µM; 0.59% of 350,000 active; Relaxin receptor 1 (Homo sapiens), Q9HBX9; HEK293-RXFP1, relaxin-stimulated cAMP HTRF, 30 min; stronger effect = lower value;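 active = activity change of -60% or lower, but not beyond a set lower limit; inconclusive = change between -60% and -40%, or beyond the set limit; inactive = change above -40%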; note: % is set by controls: 0 for no effect and ±100 for the full control effect
RXFP1 agonist: qHTS Assay for Agonists of the Relaxin Receptor RXFP1; Relaxin receptor 1 (Homo sapiens), Q9HBX9; HEK293T-RXFP1 cAMP TR-FRET, 30 min; response scale: percent of porcine relaxin response, buffer zero; Potency, µM (top dose mostly 57.5 µM), without a hit: at the highest dose activation, actives largely listed as activators; 0.3% of 370,000 active; AID 2676, 2010; active = well fitted activation curve with a large enough effect; inconclusive = small, poorly fitted or top-dose-only effect; note: potency is the fitted concentration of half-maximal effect; % is set by controls: 0 for no effect and ±100 for the full control effect; nearly all actives have a fitted effect of over 60% in size
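HEK293T cells stably expressing RXFP1 were pretreated with the PDE4 inhibitor Ro 20174, exposed to compounds for 30 min at 37C, lysed, and cAMP was read by TR-FRET. Data normalized to buffer (basal) and 29 nM porcine relaxin (100%).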
ClpP mod: qHTS Assay for Activators of ClpP. 1.9% of 340,000 active. Potency, µM (series often up to 57.5 µM), inactives show top-dose activity change, negative = active. purified B. subtilis ClpP, FRET peptide cleavage, 20 min; active = well fitted falling curve with a large enough effect; inconclusive = small, poorly fitted or top-dose-only effect; inactive = no such curve, though single readings can be large or run the other way; note: potency is the fitted concentration of half-maximal effect; the source files actives as falling curves though it sought activators and does not explain the sign; nearly all actives have a fitted effect of over 65% in size
Target sequence (P80244 whole entry, looked up): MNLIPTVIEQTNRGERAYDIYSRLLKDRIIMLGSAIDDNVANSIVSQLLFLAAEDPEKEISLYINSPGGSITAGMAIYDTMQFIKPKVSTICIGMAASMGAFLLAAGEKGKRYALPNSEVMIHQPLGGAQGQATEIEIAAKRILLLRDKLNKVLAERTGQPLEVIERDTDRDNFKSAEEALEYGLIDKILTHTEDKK
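Buffer: 100 mM Tris/HCl pH8, 100 mM KCl, 0.05% low protease BSA, 2.5% glycerol, 0.01% Tween-20. ClpP 10 microg/mL final; 20 min RT; delta FRET normalized to ADEP and DMSO controls.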
gsp antag: qHTS for Antagonists of gsp, the Etiologic Mutation Responsible for Fibrous Dysplasia/McCune-Albright Syndrome: qHTS. 0.4% of 340,000 active. gsp-mutant cells, cAMP HTRF, 30 min. Potency, µM (titrated, usually from 76.9 µM), for the others: top-dose activity change, negative = inhibition, usual class: inhibitors; calls by dose curve; cell line not stated here;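 note: intracellular cAMP measured with PDE inhibitor Ro 20-1724 present during compound exposure; potency is the fitted concentration of half-maximal effect; % is set by controls: 0 for no effect and ±100 for the full control effect; nearly all actives have a fitted effect of over 65% in size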
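G418-selected cells were plated in DMEM/10% FBS for 16-24 h at 37C, then treated with compounds plus the PDE inhibitor […] (300 uM solution added) for 30 min at 37C. Intracellular cAMP was measured by HTRF after 30 min lysis at room temperature.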
gsp agonist: qHTS for Agonist of gsp, the Etiologic Mutation Responsible for Fibrous Dysplasia/McCune-Albright Syndrome: qHTS; gsp mutant cells, cAMP HTRF, 30 min; Potency, µM (top dose mostly 76.9 µM), inactives show top-dose activation (cAMP increase), actives largely listed as activators; 0.13% of 340,000 active; AID 624287, 2012; active = well fitted activation curve with a large enough effect; inconclusive = small, poorly fitted or top-dose-only effect, or another doubt; inactive = no such curve, though single readings can be large or run the other way; cell line not stated here;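 note: phosphodiesterase inhibitor Ro 20-1724 added with compounds to block cAMP breakdown; potency is the fitted concentration of half-maximal effect; nearly all actives have a fitted effect of over 60% in size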
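Cells stably selected in G418 were plated at 2000/well, grown 16-24 hr, then given compounds in DMSO with the PDE inhibitor […] (300 uM solution added) for 30 min at 37C; cAMP was read by HTRF.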
Numbers without * were called inactive; i = inactive; ? = inconclusive; . = no result given; [ ] = another dose, or the depositor's remark. Hits are enriched below; roughly 2.7% of the tested compounds scored in any of these assays.

SMILES	Akt phos inh	RXFP1 antagonist	RXFP1 agonist	ClpP mod	gsp antag	gsp agonist
COc1ccc(C(=O)N/N=C/c2ccc(OC(=O)c3cccc4ccccc34)c([N+](=O)[O-])c2)cc1	i	-14	0%	0%	-13%	-15%
COc1cccc(CNC(=O)c2c[nH]n3c(=O)c(Cl)c(C)nc23)c1	i	-10	0%	?	4%	-8%[15.4 µM]
COC(=O)C1=C(C)NC2=C(C(=O)CC(C)(C)C2)C1c1ccccn1 (stereo not given)	i	-15	0%	28µM*	2%	7%
CCc1ccc(OCC(=O)Nc2ccc(-c3nc4ccccc4o3)c(O)c2)cc1	-102%*	-8	30%	-29%	-3%	-1%
COCCNC(=O)C1(C)Cc2c(-c3ccc(N(C)C)cc3)ccnc2O1 (stereo not given)	i	.	.	5%	.	.
CN(C)CCCN=Cc1c(O)n(Cc2ccccc2)c(=O)c2ccccc12	i	-11	0%	25µM*	3%	0%
Cc1cc(-c2ccccc2)nc(N/N=C/c2ccc(O)cc2)n1	i	-77*	-2%	.	-15%	1%[15.4 µM]
Cc1ccc(-c2c(C(=O)Nc3ccccc3C)c(C)[nH]c(=S)c2C#N)o1	i	-2	28µM*	.	18%	13%[15.4 µM]
N#Cc1c(N)nc(SCC(=O)C23CC4CC(CC(C4)C2)C3)c(C#N)c1-c1ccc(Cl)cc1	-82%*	1	?	-15%	29%	?
Cc1cc(C)c(S(=O)(=O)c2ccccc2)c(Cl)n1	i	-4	-1%	14µM*	3%	-25%
c1ccc(-c2cc3nc(NCC4CC4)nc(NCC4CCCCC4)c3s2)cc1	i	.	.	20µM*	.	.
CC1CCN(c2oc(-c3cccc4ccccc34)nc2C#N)CC1	i	-5	0%	5.6µM*	-3%	?
COC(=O)c1ccc(C(=O)OC)c(NC(=O)CCS(=O)(=O)Cc2ccccc2)c1	i	5	0%	4%	8%	-12%
Cc1ccc(C)c(-n2c3nc(=O)[nH]c(=O)c-3cc3c(C)nn(-c4ccccc4)c32)c1	.	.	1%	4%	.	.
COc1cccc2c(=O)ccoc12	i	10	0%	?	2%	-14%
COC(=O)c1ccc(C(=O)OC)c(NC(=O)CCC(=O)O)c1	i	-1	-1%	28µM*	10%	-6%
O=C(CN1CCCc2ccccc21)N/N=C/c1ccccc1O	i	-8	1%	28µM*	-9%	-7%
CC(C)c1nc(NCc2ccccc2)c(C#N)c2c1CCCC2	i	-8	1%	8.9µM*	1%	-4%
CN(C)c1ccc(/C=C/c2cccc3cc4ccccc4nc23)cc1	.	.	.	56%	.	.
COC(=O)c1cc2sc(C)cc2n1CC(=O)Nc1ccc(C)c(C)c1	.	-10	2%	0%	.	.
CCOC(=O)C1=C(C)Nc2nc3ccccc3n2C1c1ccccc1 (stereo not given)	i	-9	1%	35µM*	-12%	-2%
Cc1cc(C)nc(N/C(=N\S(=O)(=O)Cc2ccccc2)Nc2cccc(Cl)c2C)n1	-118%*	-4	1%	-4%	1%	-29%
CCC(CC)C(=O)Nc1nnc(-c2cccs2)s1	i	6	3%	25µM*	7%	-1%
COC(=O)c1ccc(N2CC3CNC(=O)C2(C(=O)OC)N3C)cc1 (stereo not given)	i	.	.	-5%	-2%	20%
CCCCN1C(=O)C(O)(c2c[nH]c3ccccc23)c2cc(Br)ccc21 (stereo not given)	.	.	-3%	-2%	.	.
SMILES	Akt phos inh	RXFP1 antagonist	RXFP1 agonist	ClpP mod	gsp antag	gsp agonist
Cc1ccc(Cl)cc1N1CCN(c2ncnc3onc(C)c23)CC1	.	.	-2%	1%	.	.
O=C(CSc1nnc(-c2ccccn2)n1Cc1ccco1)c1ccc(Cl)cc1	-110%*	-11	4%	1%	-4%	1%
O=[N+]([O-])c1ccc(Sc2cccc[n+]2[O-])c2nonc12	i	?	4%	2%	35µM*	11%[15.4 µM]
COc1ccc(C2(CNC(=O)CCC(=O)O)CCCC2)cc1	-115%*	-2	0%	0%	0%	14%
O=C1O[C@@H](c2ccccc2)C[C@@H](O)C(=O)CCCCc2ccccc21	i	.	.	1%	.	.
Cc1ccc2[nH]c3c(=O)n(CCN4CCOCC4)cnc3c2c1	i	4	1%	?	-4%	-27%
COC(=O)c1ccc(NC(=O)N2CCc3c([nH]c4ccccc34)C2c2ccc(C)cc2)cc1 (stereo not given)	.	-5	-1%	-20%	.	.
Cc1cc(OCCSc2nnc(-c3cccs3)n2C)ccc1Cl	i	-13	0%	-2%	35µM*	1%
COC(=O)c1ccc(CNC(=O)CSc2nnc(COc3ccccc3)n2C)o1	-110%*	-1	2%	-1%	-4%	22%
CCOC(=O)c1[nH]c2c(c1Cc1ccccc1)C(=O)CC(c1ccc(C(C)(C)C)cc1)C2 (stereo not given)	.	-64*	-1%	-3%	.	.
Cc1nn(-c2ccccn2)c2c1-c1nc(N3CCOCC3)ncc1CC2	i	7	1%	3%	-2%	10%
COc1ccc(CCNC(=O)c2ccc3c(c2)N(Cc2ccccc2Cl)C(=O)c2ccccc2S3)cc1OC	.	-20	-1%	-3%	.	.
CCCCSc1nnc(CCCCCNC(=O)OC(C)(C)C)o1	i	10	1%	0%	35µM*	4%
COc1ccccc1CNC(=O)CCC(=O)N1CC(C)Sc2ccccc21 (stereo not given)	i	8	2%	-4%	2%	-23%
CCCCC(=O)Nc1ccc2oc(-c3cccnc3)nc2c1	i	1	5%	18µM*	-20%[15.4 µM]	?
CCn1cc2c(n1)-c1c(oc(C(=O)Nc3cccc(C(F)(F)F)c3)c1C)CC2	.	-16	4%	35µM*	.	.
